Results on 40 molecules are retold here after PubChem BioAssay (NCATS).

Structures are written as SMILES. Inconclusive results are not listed. Activity calls are given as the source filed them. The call rests on the fitted dose curve; in most records, active means well fitted curve in the direction sought with a large enough effect; inconclusive means small, poorly fitted or top-dose-only effect, or another doubt; inactive means no such curve, though single readings can be large or run the other way.

The test is described as follows: Cytometric Cell-Based qHTS for Inhibitors of the mTORC1 Signaling Pathway in MEF (Tsc2-/-, p53-/-) Cells (AID 2660).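 Further: Tsc2 and p53 null MEFs carrying empty vector with compound for 24 h; percent of cells above a phospho-rpS6 to PI ratio cutoff in each well.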 The settings on record: mTORC1 pathway cytometry; series mostly up to 38.3 µM. The text has this: NIH Molecular Libraries Probe Production Centers Network [MLPCN]
NIH Chemical Genomics Center [NCGC]
Assay Submitter (PI): Blenis, John; Hoffman, Greg; Harvard University
NCGC Assay Overview: The mammalian target of rapamycin (mTOR) is an intracellular serine/threonine kinase Aberrant regulation of mTOR signaling plays a causative role in a number of human diseases, including cancer, benign tumors such as lymphangioleiomyomatosis (LAM) and Tuberous Sclerosis Complex (TSC), and metabolic diseases such as diabetes and obesity. This project aims to identify inhibitors of ribosomal protein S6 (rpS6) phosphorylation. The phosphorylation of rpS6 is a key event downstream of mTOR activation. The assay uses a phospho-specific antibody of phospho-rpS6 to detect inhibitors of mTOR activation. Mutations in the Tsc1 and Tsc2 genes are the underlying genetic lesions responsible for TSC, causing constitutive activation of the mTORC1 pathway and leading to profound effects on cell metabolism. Aberrant metabolism in cancer has recently received significant attention as a target to develop therapeutic agents in the treatment of cancer.1 As Tsc2-/- cells have lost the ability to respond to energy and growth factor deprivation, these cells are unable to properly down regulate cellular biosynthetic processes in response to metabolic stress, and are thus extremely sensitive to glucose deprivation-induced death.2 A central goal of this project is to explore the unique cell survival and metabolic properties of cells with Tsc1 or Tsc2 by screening for compounds that selectively target the Tsc2-/- MEFs by screening both Tsc2-/- and WT MEF cell lines. We hope to better understand these aspects of TSC physiology in order to exploit them for therapeutic benefit.
NCGC Acumen Assay Protocol Summary:
For quantitative high throughput analysis of mTORC1 signaling, we developed a cell-based assay for immuno-fluorescence based detection of rpS6 phosphorylation on the Acumen Explorer that will be used a platform for the primary small molecule screen. Mouse embryonic fibroblasts (MEFs) are cultured in 1536-well plates using DMEM + 10% FBS. Twenty-four hrs after plating, test compounds (solubilized in DMSO) are delivered and incubated with the cells for 24 hrs at 37 degree Celsius. Following the incubation, media with compound is aspirated and the cells are fixed in 4% paraformaldehyde (PFA) containing PBS + 0.2% TX-100. Next, PFA is aspirated, cells are washed two times with PBS plus 0.2% TX-100 and the cells are blocked for 1 hr at room temperature (blocking buffer: LiCOR Blocking Buffer plus 0.2% TX-100). This is followed by aspiration and staining with Alexa-488 conjugated-phospho-rpS6 Ser235/236 antibody for 2 hours at room temperature (Cell Signaling Technology # 4803, 1:50 dilution in blocking buffer). Cells are washed two times with PBS plus 0.2% TX-100, and stained with 10 uM propidium iodide (PI) for 20-25 minutes for cell number measurement (1:500 dilution of Hoescht staining is also added for IN Cell imaging). The plates are scanned on the Acumen Explorer laser scanning instrument (TTP Labtech) using the 488nm laser for simultaneous excitation of the Alexa-488 and PI. The fluorescence emission from the Alexa-488 conjugated rpS6 phospho-235/236 antibody staining is selected using a […] band pass filter. Fluorescence emission from the PI stain is selected using a 575-640 nm band pass filter. The normalized phospho-S6 staining is calculated as the ratio of the integrated Alexa 488 intensity divided by the integrated PI intensity for the single concentration rapamycin control (7.5 nM) and DMSO columns. […] Inhibition of the pathway is defined based on the normalized phospho-S6 intensity in rapamycin treated cells. […]
As to `NCCC1CCCC(CCN)N1` (stereo not given), the molecule was called inactive.
In the case of `C[C@H](NC(=O)/C(C#N)=C/c1ccc(O)c(O)c1)c1ccccc1` it was “inactive”; in that of `O=C(O)c1cc(=O)cc(C(=O)O)[nH]1`, “inactive”.
Take `Cn1c(=O)[nH]c2ncn(C)c2c1=O`: the result was inactive.
Turning to `O=C(O)c1cccnc1C(=O)O`, the call was inactive.
Regarding `CCCCCCCCCCC/C=C\C(C)(C)/C=C\CCCC(=O)O`, the molecule was classed as inactive.
Regarding `CC[C@H](NC(=O)c1c(C)c(-c2ccccc2)nc2ccccc12)c1ccccc1`, the molecule was called inactive.
With `NC1CCN(O)C1=O` (stereo not given), the outcome was inactive.
For the molecule `CC(N)(Cc1ccc(O)c(O)c1)C(=O)O` (stereo not given), the molecule was called inactive.
In the case of `CSC(N)=NCCC[C@H](N)C(=O)O` it was “inactive”.
Take `Cc1nc(N=Nc2ccc(C(=O)O)cc2)c(COP(=O)(O)O)c(C=O)c1O`: the molecule was classed as inactive.
As for `C[C@@H](NCCc1ccc(O)cc1)[C@@H](O)c1ccc(O)cc1`, the result was inactive.
Consider `COc1cc(/C=C(\C#N)C(=O)c2ccc(O)c(O)c2)cc(I)c1O`, for which the molecule was classed as inactive.
As for `Nc1ccc(N2C(=O)c3ccccc3C2=O)c(Cl)c1`, the result was inactive.
Consider `CCCn1c(=O)c2[nH]c(-c3ccc(S(=O)(=O)O)cc3)nc2n(CCC)c1=O`, for which the result was inactive.
The entry for `Cc1nc2n(c(=O)c1CCN1CCC(c3noc4cc(F)ccc34)CC1)CCCC2O` (stereo not given) is “inactive”; for `c1ccc(C(NCc2cccnc2)(c2ccccc2)c2ccccc2)cc1` it is “inactive”; for `NCC(O)c1ccc(O)c(O)c1` (stereo not given) it is “inactive”.
In the case of `Nc1ccc(CCNc2ncnc3c2ncn3C2OC(CO)C(O)C2O)cc1` (stereo not given) it was “inactive”.
Take `CCOC(=O)C12CC1/C(=N/O)c1ccccc1O2` (stereo not given): the molecule was called inactive.
As to `O=c1[nH]c2ccccc2c2ccccc12`, the result was inactive.
As for `CC(C)(C)NCC(O)COc1cccc2[nH]c(=O)[nH]c12` (stereo not given), the molecule was called inactive.
On to `Oc1ccc(Cn2cc[nH]c2=S)cc1`, for which the result was inactive.
In the case of `Cc1cc(Cn2cnc3c2C[C@@H](C(=O)O)N(C(=O)C(c2ccccc2)c2ccccc2)C3)ccc1N` it was “inactive”.
`O=S(=O)(c1cccc2c(Cl)cccc12)N1CCCNCC1`: the molecule was called inactive.
In the case of `Cc1cccc(C(=O)NCN2CCN(c3ccccc3C#N)CC2)c1`, the call was inactive.
On to `N[C@@H](CS(=O)O)C(=O)O`, for which the result was inactive.
As to `NC(=O)CC[C@H](N)C(=O)O`, the call was inactive.
For the molecule `COc1cc(N)c(Cl)cc1C(=O)OCCN1CCCCC1`, the molecule was called inactive.
For the molecule `CCCCOC(=O)NS(=O)(=O)c1sc(CC(C)C)cc1-c1ccc(Cn2c(CC)nc3c(C)cc(C)nc32)cc1`, the molecule was classed as inactive.
As for `c1ccc2c(c1)CCC[C@H]2Nc1nc2ccccc2[nH]1`, the result was inactive.
On to `CC1C(=O)N(C)C(=O)c2nc[nH]c21` (stereo not given), for which the outcome was inactive.
Regarding `N=S(=O)(O)Cc1noc2ccccc12`, the outcome was inactive.
As for `Nc1ncnc2c1c(-c1ccc(Oc3ccccc3)cc1)cn2C1CCCC1`, the molecule was classed as inactive.
For the molecule `COc1ccccc1N1CCN(CCCNc2c(C)c(=O)n(C)c(=O)n2C)CC1`, the result was inactive.
As to `CCCOC(=O)c1c(-c2ccccc2)nc(CC)c(C(=O)SCC)c1CCC`, the call was inactive.
For the molecule `Nc1nc2c(cnn2CCc2ccccc2)c2nc(-c3ccco3)nn12`, the molecule was classed as inactive.
For the molecule `O=c1[nH]c2cc(Cl)ccc2c(O)c1-c1ccc(Oc2ccccc2)cc1`, the outcome was inactive.
Turning to `CN1CCCC1CCOC(C)(c1ccccc1)c1ccc(Cl)cc1` (stereo not given), the outcome was inactive.
Regarding `CCCC[C@@]1(C2CCCC2)Cc2cc(OCC(=O)O)c(Cl)c(Cl)c2C1=O`, the call was inactive.
